Measurements as given in PubChem BioAssay AID493170 (National Center for Advancing Translational Sciences (NCATS), 2011).
Results filed as inconclusive are left out. A number with no mark means an inactive call. Activity calls are given as the source filed them. The call rests on the fitted dose curve; in most records, active means well fitted inhibition curve with a large enough effect; inconclusive means small, poorly fitted or top-dose-only effect, or effect the other way; inactive means flat fitted curve, though single readings scatter.

molecular target: Ubiquitin carboxyl-terminal hydrolase 2 (Homo sapiens) (UniProt O75604); test: Ub-rhodamine 110 based assay for inhibitors Ubiquitin-specific Protease USP2a; conditions: USP2a Ub-rhodamine110 cleavage, fluorescence; series mostly up to 38.3 µM; activity change, negative = inhibition: at the top concentration; further: nearly all actives have a fitted effect of over 50% in size
Sequence (O75604 whole entry, looked up): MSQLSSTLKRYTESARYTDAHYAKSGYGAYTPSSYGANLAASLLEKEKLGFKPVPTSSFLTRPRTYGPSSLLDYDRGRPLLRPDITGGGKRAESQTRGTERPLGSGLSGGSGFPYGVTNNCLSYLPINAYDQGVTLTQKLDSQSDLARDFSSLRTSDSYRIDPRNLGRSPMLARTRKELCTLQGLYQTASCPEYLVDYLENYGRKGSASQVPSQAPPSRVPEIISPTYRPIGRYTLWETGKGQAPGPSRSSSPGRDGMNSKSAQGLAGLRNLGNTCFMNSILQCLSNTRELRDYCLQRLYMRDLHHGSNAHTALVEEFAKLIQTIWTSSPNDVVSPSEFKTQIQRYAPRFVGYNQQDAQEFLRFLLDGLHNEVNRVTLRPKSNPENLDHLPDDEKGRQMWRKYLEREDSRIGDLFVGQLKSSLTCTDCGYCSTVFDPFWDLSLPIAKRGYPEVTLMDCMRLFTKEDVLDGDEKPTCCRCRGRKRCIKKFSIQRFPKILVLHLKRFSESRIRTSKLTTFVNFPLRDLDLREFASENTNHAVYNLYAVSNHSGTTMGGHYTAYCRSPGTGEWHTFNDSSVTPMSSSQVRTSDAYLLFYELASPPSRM
How it was run: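 Kinetic fluorescence (485/531 nm) read each minute over 7 min after adding Ub-Rhod110 (150 nM final) to USP2a (5 nM final). The enzyme had 30 min RT exposure to compounds beforehand in Tris pH 8.0 buffer with CaCl2, CHAPS and beta-ME.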
On the % scale 0 is the no-effect control and ±100 the full control effect; potency means the concentration at half of the fitted maximal effect.

| SMILES | activity change, negative = inhibition | Potency |
| --- | --- | --- |
| Cc1noc(/C=C/NCc2cccnc2)c1S(=O)(=O)N(C)CC(=O)N1CCc2ccccc21 | -11.3% |  |
| C=C(CCC(=O)c1ccccc1)C(=O)c1ccccc1 | -13.8% |  |
| Cc1ccc(NC(=O)c2onc(C)c2Cl)cc1 | -5.26% |  |
| OCCN(Cc1ccccc1)c1ncnc2sccc12 | -13.2% |  |
| O=C(NC1CCCCC1)C(c1ccco1)N(Cc1ccco1)C(=O)c1ccco1 (stereo not drawn) | -21.9% |  |
| CSC1=NCCN1C(=O)Cc1ccc(F)cc1 | 6.29% |  |
| Cn1nc(CC(=O)NCc2ccc(F)cc2)c2ccccc2c1=O | -3.88% |  |
| CCCc1cc(=O)oc2cc(C)c(CN3CCCC3)c(O)c12 |  | 10 µM (active) |
| Cc1cc(N2CCOCC2)nc(SCC(=O)c2ccc(Cl)cc2)n1 | -4.72% |  |
| CCC1=[N+](CC(=O)c2ccc(Br)cc2)CCn2c(C)ccc21 | -20.7% |  |
| O=[N+]([O-])/C(C(Cl)=C(Cl)Cl)=C(\Sc1ccccc1)N1CCCCC1 | -2.49% |  |
| Cc1ccc(S(=O)(=O)Nc2ccc(N3CCOCC3)cc2)cc1 | -7.65% |  |
| CCCn1nnc(NC(=O)c2cccc(OCC(C)C)c2)n1 | -0.324% |  |
| Cc1ccc(OCC(=O)Nc2ccc(N3CCCC3)cc2)cc1C |  | 10 µM (active) |
| O=C(CSc1ncn[nH]1)Nc1ccc(Br)cc1F | 2.25% |  |
| C[C@H](CO)N1C[C@H](C)[C@@H](CN(C)S(=O)(=O)c2cccs2)Oc2c(NC(=O)Nc3ccc4c(c3)OCO4)cccc2C1=O | -4.09% |  |
| COc1ccccc1-n1c(SCC(=O)Nc2ccc(C)cc2)nc(O)cc1=O | 1.74% |  |
| COC1=CCC2([N+](=O)[O-])CN(CCO)CC1([N+](=O)[O-])C2 (stereo not drawn) | 3.44% |  |
